The list is not random: actives were taken first. Their share in the collection is about 6.4%.
KinaseGlo FLuc = blocks Kinase-Glo luciferase, a counter-screen artifact | Q27757 | Kinase-Glo luciferase, ATP luminescence, 8 min | Potency, µM (highest dose often 38.3 µM), for inactives: at the highest dose activity change, negative = inhibition, hits mostly inhibitors | hit rate 0.28% among 200,000 | AID 1379; further: nearly all actives have a fitted effect of over 60% in size
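Compound is pinned into ATP-containing buffer (10 uM ATP, imidazole pH 7.2, 7 mM MgCl2). Kinase-Glo luciferase reagent is then added. Light output is recorded following an 8-min room-temperature incubation.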
VP16 counter = inhibits Gal4-VP16 luciferase reporter, ROR gamma counter-screen | Drosophila S2 Gal4-VP16 UAS-luciferase, luminescence, 20 h | Potency, µM (top dose mostly 53.6 µM), for the others: top-dose activity, negative = inhibition, hits mostly inhibitors | hit rate 3.5% among 310,000 | AID 2546;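 further: Gal4-VP16 expression switched on by copper sulfate through the metallothionein promoter; nearly all actives have a fitted effect of over 50% in size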
RORgamma inh = blocks mouse ROR gamma transcriptional activity; Potency, µM (titrated, usually from 53.6 µM), without a hit: top-dose activity change, negative = inhibition, hits mostly inhibitors; AID 2551; P51450; Drosophila S2 Gal4-RORgamma UAS-luciferase reporter, 20 h; hit rate 5.4% among 310,000; further: nearly all actives have a fitted effect of over 60% in size
Target sequence (P51450 whole entry, looked up, the tested form may be a part): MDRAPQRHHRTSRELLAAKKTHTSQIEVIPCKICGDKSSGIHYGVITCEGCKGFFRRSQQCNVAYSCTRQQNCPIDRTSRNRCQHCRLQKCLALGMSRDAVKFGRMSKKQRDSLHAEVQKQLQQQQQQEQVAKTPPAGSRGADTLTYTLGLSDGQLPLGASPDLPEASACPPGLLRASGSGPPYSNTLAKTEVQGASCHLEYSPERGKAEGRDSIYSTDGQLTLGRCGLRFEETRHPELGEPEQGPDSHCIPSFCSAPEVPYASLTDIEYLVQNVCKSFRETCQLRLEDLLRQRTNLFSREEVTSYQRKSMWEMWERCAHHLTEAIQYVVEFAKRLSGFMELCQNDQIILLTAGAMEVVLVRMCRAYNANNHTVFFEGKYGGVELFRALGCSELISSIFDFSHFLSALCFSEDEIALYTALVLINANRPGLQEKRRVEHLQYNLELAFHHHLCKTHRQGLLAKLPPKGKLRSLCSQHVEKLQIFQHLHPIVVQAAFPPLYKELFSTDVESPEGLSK
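Stable Schneider cell line, Gal4 DNA-binding domain fused to ROR gamma, UAS-luciferase. Cmpd 1 hr RT → CuSO4 700 uM final → 20 hr RT → luciferase reagent 10 min → luminescence.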
* = called active by the depositor; u = inconclusive; x = not tested or not shown; [ ] = another dose, or the depositor's remark. The call rests on the fitted dose curve; in most records, active means well fitted curve in the direction sought with a large enough effect; inconclusive means small, poorly fitted or top-dose-only effect, or another doubt; inactive means no such curve, though single readings can be large; an effect the other way counts as inactive or inconclusive. On the % scale 0 is the no-effect control and ±100 the full control effect; potency means the concentration at half of the fitted maximal effect.

SMILES	KinaseGlo FLuc	VP16 counter	RORgamma inh
Cn1ccnc1C[C@@](C)(O)c1ccccc1	-1%[7.66 µM]	x	x
Cc1cccc(-c2noc(-c3ccc(Cl)cc3[N+](=O)[O-])n2)c1	-4%	10µM*	2.5µM*
COc1ccc(CNC(=O)c2ccc(CS(=O)(=O)c3ccc(C)cc3)o2)cc1	x	-19%	10%
CN(C)c1ccc(N2C(=O)CC(Sc3ccccc3C(=O)O)C2=O)cc1 (centres undefined)	2%	16µM*	u
COc1cc(C2Nc3ccccc3NC3=C2C(=O)CC(C)(C)C3)cc(OC)c1OC(C)=O (centres undefined)	x	-1%	5%
C=CCN=C1SC(C)(C)C(=O)N1S(=O)(=O)c1ccc(C)cc1	4%	-4%	14%
CN(Cc1nc2ccccc2n1C)C(=O)c1ccco1	x	-1%	-25%
CCOc1ccc(-c2n[nH]c(=S)c3ccccc23)cc1	x	10µM*	7.1µM*
NC(=S)Nc1nc2ccccc2[nH]c1=O	-6%	-24%	u
O=C(N/N=C/c1cccc(C(F)(F)F)c1)c1ccc(O)cc1	2%	u	1.1µM*
O=C(COC(=O)c1cncc(Br)c1)Nc1ccc2c(c1)OCO2	1%	0%	26%
COc1ccc(CNC(=O)c2c(-c3c(F)cccc3Cl)noc2C)cc1	x	-8%	10%
Cc1cc(OCCCn2ccnc2)cc(C(C)C)c1	0%	-1%	32µM*
Cc1ccc(Cn2c(CCCO)nc3ccccc32)cc1	x	12%	-13%
COC(CNC(=O)C1CCC(CNS(=O)(=O)c2c(C)cc(C)cc2C)CC1)OC (centres undefined)	x	-6%	21%
C[C@]12C[C@H](O)CC(CO)(CO)C1[C@H](O)C[C@@]13CC4[C@@H](CC12)[C@@]4(C)C3 (some centres undefined)	2%	-4%	-14%
Cc1ccccc1N(C(=O)CNC(=O)c1ccco1)C(C(=O)NC1CCCCC1)c1cccnc1 (centres undefined)	x	1%	-17%
Cc1cc(C)n(-c2nc(NC(C)C)nc(NC(C)C)n2)n1	-7%	2.5µM*	0.56µM*
CCCCn1c(N)c(N(CCOC)C(=O)CN2c3ccccc3CC2C)c(=O)[nH]c1=O (centres undefined)	1%	-1%	-1%
C=CCOc1ccc(/C=N/NC(=O)c2c(C)nc3ccc(Cl)cn23)cc1	x	10µM*	2.2µM*
CCOC(=O)C1=C([Si](C)(C)C)c2ccccc2N(S(=O)(=O)C(F)(F)F)C1C(=O)OCC (centres undefined)	-1%[39.9 µM]	u	u
O=C(Nc1nnc(-c2cccs2)o1)c1cccc(Oc2ccccc2)c1	-1%	0.56µM*	0.28µM*
COc1ccc(N2C(=O)CC(Sc3nc(C)cc(C)c3C#N)C2=O)cc1 (centres undefined)	2%	u	u
CCCCc1c(CCC)c(=N)c2ccccc2n1C	-3%	-30%	21%
CCC(=O)O[C@@]1(C(=O)CCl)C(C)CC2C3CCC4=CC(=O)C=C[C@@]4(C)[C@]3(F)C(O)C[C@]21C (some centres undefined)	-3%	-18%	u
SMILES	KinaseGlo FLuc	VP16 counter	RORgamma inh
O=C(O)c1cn2c3c(ccc(Cl)c3c1=O)OCC2	x	-1%	-22%
CC1CC(CCC(=O)NC(=S)Nc2ccc(Cl)cn2)C(=O)O1 (centres undefined)	1%	-27%	11µM*
O=C(CCc1ccccc1)NC(=S)NCc1ccco1	0%	u	7.9µM*
O=C1NC2=C(CCc3ccccc32)C(c2ccccc2)N1 (centres undefined)	2%	2%	-33%
C=CCn1c(-c2cnn(-c3ccccc3)c2N)n[nH]c1=S	x	21%	u
COc1ccc2cc(C(=O)N3CCN(c4ccc(F)cc4)CC3)[nH]c2c1	x	0%	25%
CC(C)Cn1c(-c2ccco2)n[nH]c1=S	2%	u	10µM*
Cc1ccc(-c2nnc(N3CCCCC3)c3ccccc23)cc1S(=O)(=O)N1CCN(C)CC1	-3%	u	-6%
COc1ccc(CCN(C)CC(O)COc2ccc(C(C)=O)cc2OC)cc1OC (centres undefined)	x	-11%	-20%
CCCCn1c(SCC(N)=O)nc2c(sc3ccccc32)c1=O	1%	6%	3%
CC(=O)NNC(=S)NCCc1ccccc1	-1%	-10%	11µM*
COc1ccc(CCNS(=O)(=O)c2ccc3c(c2)CC(C)N3C(C)=O)cc1OC (centres undefined)	4%	-29%	u
CCn1cc(/C=N\NC(=O)c2ccc(Cl)cc2)cn1	-4%	-8%	11µM*
CS(=O)(=O)N1CCC2(CC1)CN(c1ccccn1)C2	-1%	2%	38%
C=CCn1c(COc2ccc(OC)cc2)nnc1SCn1nnc2ccccc2c1=O	0%	-6%	u
CCOCCCNC(=O)/C(C#N)=C/c1ccc(Cl)c([N+](=O)[O-])c1	-1%	u	13µM*
COc1coc(C(O)CN)cc1=O (centres undefined)	1%	1%	45%
COc1ccc(-c2nnc3n2N=C(C)CS3)cc1	1%	1%	-1%
Cc1n[nH]c(=S)n1-c1ccc(Cl)cc1	-1%	-9%	u
C(=C\c1ccccc1)/C=N/Nc1nc2ccccc2[nH]1	x	5µM*	3.2µM*
COc1ccc(Nc2oc(COc3ccc(Cl)cc3)nc2C#N)cc1	-1%	u	16µM*
O=[N+]([O-])c1ccc(COc2cccc(CNc3ccc(F)cc3)c2)cc1	4%	5%	23%
COc1ccc(-n2ncc(C(C)NS(=O)(=O)c3cccs3)c2C)cc1 (centres undefined)	x	-11%	-14%
COc1cccc(-c2cc(C(=O)N/N=C/c3ccco3)c3ccccc3n2)c1	x	7.1µM*	3.2µM*
COc1ccccc1CN1CCNC(=O)C1CC(=O)NCC1CCOCC1 (centres undefined)	x	5%	4%
SMILES	KinaseGlo FLuc	VP16 counter	RORgamma inh
CC[C@H](C)[C@H](NC(=O)CNC(=O)[C@H](C)NC(=O)[C@H](C)N)C(=O)NCC(=O)N[C@H](C(=O)N[C@@H](CC(C)C)C(=O)N[C@H](C(=O)N[C@H](C(=O)O)C(C)C)[C@@H](C)O)[C@@H](C)CC	x	3%	12%
c1cnc2c(c1)ccc1cccnc12	0%[7.66 µM]	u	u
CCCCCC(=O)NC(=S)Nc1ccc(Cl)cn1	-2%	7.9µM*	7.1µM*
CCc1ccccc1NC(=S)NCCSc1ccc(Cl)cc1	1%	7.1µM*	1.1µM*
Cc1cc(C(F)(F)F)nn1Cc1n[nH]c(=S)n1-c1ccc(F)cc1	-3%	-6%	u
COCCn1c(=O)c(-c2cccs2)nc2cnc(OCc3ccccc3)nc21	-4%	4%	-22%
